Data published in the antibiotic and cytotoxicity screens of Wong et al. (2023).
Out of some 39,000 compounds screened, about 3,300 (8.5%) were called active. The list comes from a sample in which actives are over-represented; it also holds similar structures and randomly drawn compounds.

system: HepG2; assay: cytotoxicity call (relative viability < 0.9); settings: 10 µM

| SMILES | cytotoxicity call |
| --- | --- |
| Nn1c([C@@H](O)c2ccccc2)n[nH]c1=S | inactive |
| Cc1ccc(S(=O)(=O)Nc2cccc3c2O[C@@H](CN(C)Cc2ccc(-c4ccccc4)cc2)[C@H](C)CN([C@H](C)CO)C3=O)cc1 | inactive |
| COc1ccccc1CN1C(=O)c2ccccc2[C@](Cc2ccccc2I)(C(=O)NCC(C)C)[C@@H]1c1ccc(CO)cc1 | inactive |
| Cc1ccc(S(=O)(=O)N(C)C[C@H]2OCCCC[C@H](C)Oc3ccc(NC(=O)CCC(F)(F)F)cc3C(=O)N([C@H](C)CO)C[C@@H]2C)cc1 | inactive |
| C[C@@H]1CCCCO[C@@H](CN(C)CC2CCCCC2)[C@@H](C)CN([C@@H](C)CO)C(=O)c2cc(NC(=O)Nc3ccccc3)ccc2O1 | active |
| CN1C(=O)c2cc(NS(C)(=O)=O)ccc2OC[C@@H]2O[C@H](CC(=O)N3CCOCC3)CC[C@@H]21 | inactive |
| C[C@H]1CN([C@@H](C)CO)C(=O)c2cc(C#CC3(O)CCCC3)cnc2O[C@H]1CN(C)C(=O)Cc1ccccc1 | inactive |
| C[C@H](CO)N1C[C@H](C)[C@H](CN(C)C(=O)Nc2cccc3ccccc23)Oc2ncc(C#Cc3cccc(F)c3)cc2C1=O | inactive |
| C[C@@H]1CCCCO[C@@H](CN(C)C(=O)NC2CCCCC2)[C@@H](C)CN([C@@H](C)CO)C(=O)c2cc(NS(=O)(=O)c3cccs3)ccc2O1 | inactive |
| C[C@@H]1CN([C@H](C)CO)C(=O)c2cc(NC(=O)Nc3ccc(F)cc3)ccc2O[C@@H](C)CCCCO[C@@H]1CN(C)S(=O)(=O)c1ccc(Cl)cc1 | inactive |
| C[C@@H]1CN([C@H](C)CO)C(=O)c2cc(C#Cc3ccccc3)cnc2O[C@@H]1CN(C)S(=O)(=O)c1ccccc1F | inactive |
| COc1ccc2c3c([nH]c2c1)[C@H](CO)N(C[C@]13CCN(CC1)C(=O)c1ccccc1F)C(=O)Nc1ccc(cc1)F | inactive |
| C[C@@H]1CN([C@H](C)CO)C(=O)Cc2cc(NC(=O)Cc3cn(C)c4ccccc34)ccc2O[C@@H]1CN(C)S(=O)(=O)c1cn(C)cn1 | inactive |
| C[C@@H]1CN([C@@H](C)CO)C(=O)Cc2cc(NC(=O)CCN3CCOCC3)ccc2O[C@H]1CN(C)S(=O)(=O)c1cn(C)cn1 | inactive |
| C[C@H]1CCCCO[C@H](CN(C)S(C)(=O)=O)[C@@H](C)CN([C@@H](C)CO)C(=O)c2cc(NS(C)(=O)=O)ccc2O1 | inactive |
| COc1ccc([C@@H](N)c2ccncc2)cc1 | inactive |
| C[C@@H]1CN([C@H](C)CO)C(=O)Cc2cc(NS(=O)(=O)c3cccs3)ccc2O[C@@H]1CN(C)Cc1ccc(Oc2ccccc2)cc1 | active |
| CCCNC(=O)C[C@H]1CC[C@@H]2[C@H](COc3ccc(NC(=O)c4ccc5c(c4)OCO5)cc3C(=O)N2C)O1 | inactive |
| CCC(c1ccc(O)cc1)C(CC)c1ccc(O)cc1 (stereo not drawn) | inactive |
| CCN(CC)CCCC(C)Nc1c2ccc(Cl)cc2nc2ccc(OC)cc12.Cl.Cl (stereo not drawn) | active |
| O=C(C[C@@H]1CC[C@H]2[C@@H](COC[C@@H](O)CN2C(=O)Nc2ccc(Cl)cc2)O1)NCCc1ccncc1 | inactive |
| Cc1ccnc(-n2c(C)ccc2C)c1 | inactive |
| Nc1ncnc2c1ncn2[C@H]1CCCO1 | inactive |

| SMILES | cytotoxicity call |
| --- | --- |
| C[C@H](CO)N1C[C@H](C)[C@H](CN(C)Cc2ccc(Oc3ccccc3)cc2)Oc2ccc(NC(=O)Cc3ccccc3)cc2C1=O | inactive |
| C[C@@H]1CCCCO[C@@H](CN(C)C(=O)CCC(F)(F)F)[C@@H](C)CN([C@H](C)CO)C(=O)c2cc(NS(=O)(=O)c3ccc(F)cc3)ccc2O1 | inactive |
| C[C@@H]1CCCCO[C@@H](CN(C)CC2CCCCC2)[C@H](C)CN([C@H](C)CO)C(=O)c2cc(NC(=O)Nc3cccc4ccccc34)ccc2O1 | active |
| NC[C@H]1CCN(c2ccc(Oc3ccccc3)cc2)C1 | active |
| COc1ccc(S(=O)(=O)N(C)C[C@@H]2OCCCC[C@H](C)Oc3ccc(NC(=O)Nc4c(C)noc4C)cc3C(=O)N([C@H](C)CO)C[C@@H]2C)cc1 | inactive |
| C[C@H](CO)N1C[C@H](C)[C@@H](CN(C)Cc2ccc(O)cc2)OCc2ccccc2-c2c(n(C)c3ccccc23)C1=O | inactive |
| C[C@H](CO)N1C[C@H](C)[C@@H](CN(C)Cc2ccc3c(c2)OCO3)Oc2ccc(NC(=O)Cn3cnnn3)cc2C1=O | inactive |
| C[C@H](CO)N1C[C@H](C)[C@@H](CN(C)C(=O)N[C@H](C)c2ccccc2)OCc2ccccc2-c2c(n(C)c3ccccc23)C1=O | inactive |
| C[C@H](CO)N1C[C@H](C)[C@H](CN(C)Cc2ccccc2)Oc2c(NS(=O)(=O)c3cn(C)cn3)cccc2C1=O | inactive |
| O=C(N[C@@H](c1ccc(F)cc1)c1ccc2ccccc2n1)C1CCN(CCOc2ccc(F)cc2)CC1 | active |
| C[C@@H]1CCCCO[C@@H](CN(C)C(=O)c2ccncc2)[C@H](C)CN([C@@H](C)CO)C(=O)c2cc(NC(=O)C3CCCCC3)ccc2O1 | inactive |
| C[C@H](CO)N1C[C@H](C)[C@H](CN(C)S(=O)(=O)c2cccs2)Oc2ccc(NC(=O)c3ccncc3)cc2C1=O | inactive |
| C[C@@H]1CCCCO[C@@H](CN(C)C(=O)c2ccccc2)[C@H](C)CN([C@@H](C)CO)C(=O)c2cc(NC(=O)Cc3ccccc3)ccc2O1 | inactive |
| Cc1ccc(S(=O)(=O)N(C)C[C@@H]2Oc3c(NS(=O)(=O)c4cccs4)cccc3C(=O)N([C@@H](C)CO)C[C@H]2C)cc1 | inactive |
| COc1ccc(NC(=O)N(C)C[C@H]2OCCCC[C@@H](C)Oc3ccc(NS(=O)(=O)c4ccc(C)cc4)cc3C(=O)N([C@@H](C)CO)C[C@H]2C)cc1 | inactive |
| C[C@@H]1CN([C@@H](C)CO)C(=O)c2cccc(NC(=O)c3ccc(-c4nccs4)cc3)c2O[C@H]1CN(C)C(=O)Nc1ccc2c(c1)OCO2 | inactive |
| Cn1c(Nc2ccc(C(F)(F)F)cc2)nc2cc(Oc3ccnc(-c4ncc(C(F)(F)F)[nH]4)c3)ccc21 | active |
| O=C(C[C@@H]1C[C@H]2c3cc(NC(=O)c4ccc5c(c4)OCO5)ccc3O[C@H]2[C@@H](CO)O1)NCCc1ccccc1 | inactive |
| C[C@H](CO)N1C[C@H](C)[C@H](CN(C)Cc2ccc(C(F)(F)F)cc2)OCCCC[C@H](C)Oc2ccc(NS(=O)(=O)c3cccs3)cc2C1=O | active |
| Cn1c(=O)[nH]c2nnc(-c3ccccn3)nc2c1=O | inactive |
| c1ccc2c([C@@H]3CCCN3)cccc2c1 | inactive |
| C[C@H](CO)N1C[C@H](C)[C@@H](CN(C)S(=O)(=O)c2cccs2)Oc2ccc(NC(=O)C3CC3)cc2CC1=O | inactive |
